Data on 39 targets can be found in the supplement of paper PMC10849652.

Of roughly 8,800 targets only a part is listed; those with a hit were picked by preference. About 0.5% of all pairs of compound and target were hits.

Chain of UniProt Q10713 (Q10713 whole entry, looked up): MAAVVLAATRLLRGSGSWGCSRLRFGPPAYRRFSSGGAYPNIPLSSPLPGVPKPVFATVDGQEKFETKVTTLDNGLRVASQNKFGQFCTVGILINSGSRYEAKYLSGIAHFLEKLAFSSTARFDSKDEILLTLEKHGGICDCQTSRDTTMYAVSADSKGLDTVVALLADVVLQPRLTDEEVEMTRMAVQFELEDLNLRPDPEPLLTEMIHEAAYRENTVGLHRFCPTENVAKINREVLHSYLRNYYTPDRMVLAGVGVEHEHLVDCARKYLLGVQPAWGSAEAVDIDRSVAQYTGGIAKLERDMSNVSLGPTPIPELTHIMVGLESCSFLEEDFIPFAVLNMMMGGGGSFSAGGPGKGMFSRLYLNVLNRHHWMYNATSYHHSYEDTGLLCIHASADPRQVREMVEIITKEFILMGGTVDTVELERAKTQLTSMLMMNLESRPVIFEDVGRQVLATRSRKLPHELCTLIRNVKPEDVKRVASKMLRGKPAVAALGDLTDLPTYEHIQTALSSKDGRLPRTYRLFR
Chain of UniProt P17706 (P17706 whole entry, looked up): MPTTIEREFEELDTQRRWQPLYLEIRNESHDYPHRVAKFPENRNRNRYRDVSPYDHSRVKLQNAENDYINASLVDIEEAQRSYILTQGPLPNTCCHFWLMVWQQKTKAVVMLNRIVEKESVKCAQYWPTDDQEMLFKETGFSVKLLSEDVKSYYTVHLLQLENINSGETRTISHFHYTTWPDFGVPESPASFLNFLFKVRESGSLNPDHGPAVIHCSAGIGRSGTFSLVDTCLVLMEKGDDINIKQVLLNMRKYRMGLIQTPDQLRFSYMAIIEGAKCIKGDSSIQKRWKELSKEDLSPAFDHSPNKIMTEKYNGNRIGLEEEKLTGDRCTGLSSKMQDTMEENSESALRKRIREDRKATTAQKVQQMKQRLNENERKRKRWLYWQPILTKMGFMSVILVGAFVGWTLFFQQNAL
Chain of UniProt Q9NXJ5 (Q9NXJ5 whole entry, looked up): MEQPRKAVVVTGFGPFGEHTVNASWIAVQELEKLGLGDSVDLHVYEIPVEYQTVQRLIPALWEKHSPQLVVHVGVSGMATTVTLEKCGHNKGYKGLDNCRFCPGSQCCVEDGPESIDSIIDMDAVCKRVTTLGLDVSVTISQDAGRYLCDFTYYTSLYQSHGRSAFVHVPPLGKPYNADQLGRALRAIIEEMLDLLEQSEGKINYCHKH
Chain of UniProt P49642 (P49642 whole entry, looked up): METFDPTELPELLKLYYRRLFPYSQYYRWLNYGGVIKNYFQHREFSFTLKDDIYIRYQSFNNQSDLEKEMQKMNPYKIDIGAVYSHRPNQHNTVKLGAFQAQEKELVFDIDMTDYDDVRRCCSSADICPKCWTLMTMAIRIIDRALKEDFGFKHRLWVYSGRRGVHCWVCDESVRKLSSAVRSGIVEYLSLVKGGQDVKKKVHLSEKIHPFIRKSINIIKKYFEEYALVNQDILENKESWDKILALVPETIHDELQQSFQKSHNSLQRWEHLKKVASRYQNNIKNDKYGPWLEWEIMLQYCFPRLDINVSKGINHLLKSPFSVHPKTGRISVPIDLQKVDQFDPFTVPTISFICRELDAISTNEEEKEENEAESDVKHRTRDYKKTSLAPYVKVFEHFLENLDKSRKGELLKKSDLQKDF
Chain of UniProt O75334 (O75334 whole entry, looked up): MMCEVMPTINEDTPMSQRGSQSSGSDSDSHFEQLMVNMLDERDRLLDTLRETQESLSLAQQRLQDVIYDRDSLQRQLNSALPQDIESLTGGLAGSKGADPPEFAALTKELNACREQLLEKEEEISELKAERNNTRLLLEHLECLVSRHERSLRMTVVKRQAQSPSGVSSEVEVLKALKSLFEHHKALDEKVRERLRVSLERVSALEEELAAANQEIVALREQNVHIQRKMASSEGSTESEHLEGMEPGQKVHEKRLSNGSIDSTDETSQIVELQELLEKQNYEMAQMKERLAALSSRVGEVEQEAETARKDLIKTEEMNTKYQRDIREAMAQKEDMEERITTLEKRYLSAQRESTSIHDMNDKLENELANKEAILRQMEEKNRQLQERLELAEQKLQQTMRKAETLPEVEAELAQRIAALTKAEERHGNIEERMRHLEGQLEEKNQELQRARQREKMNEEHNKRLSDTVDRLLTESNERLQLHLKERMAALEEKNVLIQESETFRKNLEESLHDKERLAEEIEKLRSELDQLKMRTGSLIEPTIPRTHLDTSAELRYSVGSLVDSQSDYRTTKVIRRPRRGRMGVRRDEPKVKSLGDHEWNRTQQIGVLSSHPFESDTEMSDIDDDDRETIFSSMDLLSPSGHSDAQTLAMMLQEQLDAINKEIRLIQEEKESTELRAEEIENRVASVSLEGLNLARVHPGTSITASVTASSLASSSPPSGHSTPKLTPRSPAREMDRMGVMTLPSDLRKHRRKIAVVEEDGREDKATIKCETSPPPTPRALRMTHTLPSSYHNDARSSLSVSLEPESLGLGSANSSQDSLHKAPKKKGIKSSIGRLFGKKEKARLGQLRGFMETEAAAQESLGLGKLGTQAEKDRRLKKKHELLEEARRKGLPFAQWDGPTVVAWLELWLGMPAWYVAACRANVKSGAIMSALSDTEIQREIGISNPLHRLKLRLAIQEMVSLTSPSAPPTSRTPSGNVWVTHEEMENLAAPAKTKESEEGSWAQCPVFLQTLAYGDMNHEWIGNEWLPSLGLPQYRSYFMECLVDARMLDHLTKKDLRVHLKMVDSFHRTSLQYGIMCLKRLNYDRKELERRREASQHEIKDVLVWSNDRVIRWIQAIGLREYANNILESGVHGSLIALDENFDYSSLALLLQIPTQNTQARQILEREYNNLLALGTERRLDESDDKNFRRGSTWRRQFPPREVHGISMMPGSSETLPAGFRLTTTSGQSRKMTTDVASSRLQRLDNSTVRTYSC
Chain of UniProt Q9BUL8 (Q9BUL8 whole entry, looked up): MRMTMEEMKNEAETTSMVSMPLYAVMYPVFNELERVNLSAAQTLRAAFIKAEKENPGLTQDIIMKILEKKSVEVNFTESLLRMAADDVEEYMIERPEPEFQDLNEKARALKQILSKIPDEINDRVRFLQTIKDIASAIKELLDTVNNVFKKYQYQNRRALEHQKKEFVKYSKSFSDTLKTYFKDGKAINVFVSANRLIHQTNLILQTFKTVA
Chain of UniProt Q12972 (Q12972 whole entry, looked up): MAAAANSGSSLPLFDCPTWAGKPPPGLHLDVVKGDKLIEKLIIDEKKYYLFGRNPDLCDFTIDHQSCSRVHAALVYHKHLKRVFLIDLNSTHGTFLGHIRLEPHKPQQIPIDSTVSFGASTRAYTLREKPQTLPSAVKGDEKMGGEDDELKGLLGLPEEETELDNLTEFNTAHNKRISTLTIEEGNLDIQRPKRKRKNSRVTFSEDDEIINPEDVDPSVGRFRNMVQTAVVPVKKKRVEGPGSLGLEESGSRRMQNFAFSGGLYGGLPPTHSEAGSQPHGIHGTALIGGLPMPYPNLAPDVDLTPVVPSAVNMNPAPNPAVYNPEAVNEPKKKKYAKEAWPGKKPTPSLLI
Chain of UniProt P18031 (P18031 whole entry, looked up): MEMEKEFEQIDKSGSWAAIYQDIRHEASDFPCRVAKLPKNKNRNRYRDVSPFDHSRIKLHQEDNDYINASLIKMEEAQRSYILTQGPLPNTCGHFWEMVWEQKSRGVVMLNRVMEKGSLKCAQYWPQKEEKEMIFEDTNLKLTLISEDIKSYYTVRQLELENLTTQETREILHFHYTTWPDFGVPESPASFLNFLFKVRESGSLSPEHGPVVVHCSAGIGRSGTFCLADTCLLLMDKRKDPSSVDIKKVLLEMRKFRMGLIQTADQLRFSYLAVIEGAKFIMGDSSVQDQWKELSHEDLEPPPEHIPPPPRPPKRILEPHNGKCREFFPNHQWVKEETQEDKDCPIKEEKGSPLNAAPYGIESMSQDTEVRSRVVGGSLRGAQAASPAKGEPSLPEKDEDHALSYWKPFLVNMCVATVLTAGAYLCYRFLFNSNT
Chain of UniProt P41219 (P41219 whole entry, looked up): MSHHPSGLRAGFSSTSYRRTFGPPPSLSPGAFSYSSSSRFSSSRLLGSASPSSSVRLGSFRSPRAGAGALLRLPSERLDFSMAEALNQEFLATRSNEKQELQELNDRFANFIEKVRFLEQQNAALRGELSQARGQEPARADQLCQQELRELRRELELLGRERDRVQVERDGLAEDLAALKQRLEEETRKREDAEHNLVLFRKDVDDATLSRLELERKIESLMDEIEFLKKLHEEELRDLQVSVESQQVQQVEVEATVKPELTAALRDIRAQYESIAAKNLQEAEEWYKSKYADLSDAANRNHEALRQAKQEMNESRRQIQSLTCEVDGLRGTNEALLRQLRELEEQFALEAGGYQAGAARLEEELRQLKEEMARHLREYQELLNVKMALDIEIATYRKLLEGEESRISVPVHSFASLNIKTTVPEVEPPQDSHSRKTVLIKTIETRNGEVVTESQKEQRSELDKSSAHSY
Chain of UniProt P14314 (P14314 whole entry, looked up): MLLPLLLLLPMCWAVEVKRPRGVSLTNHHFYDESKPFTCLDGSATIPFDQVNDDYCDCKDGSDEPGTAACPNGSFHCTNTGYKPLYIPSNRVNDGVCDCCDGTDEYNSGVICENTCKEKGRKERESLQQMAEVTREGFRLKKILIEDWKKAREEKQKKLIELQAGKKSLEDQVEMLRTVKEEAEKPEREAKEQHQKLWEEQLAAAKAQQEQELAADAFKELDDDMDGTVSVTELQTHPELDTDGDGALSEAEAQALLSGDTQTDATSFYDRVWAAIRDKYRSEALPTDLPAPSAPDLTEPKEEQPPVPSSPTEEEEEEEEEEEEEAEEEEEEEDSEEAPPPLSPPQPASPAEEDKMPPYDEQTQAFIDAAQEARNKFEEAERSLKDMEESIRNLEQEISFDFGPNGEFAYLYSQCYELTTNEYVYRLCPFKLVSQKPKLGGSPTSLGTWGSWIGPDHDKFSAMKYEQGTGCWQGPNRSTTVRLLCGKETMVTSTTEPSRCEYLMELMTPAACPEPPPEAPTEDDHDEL
Chain of UniProt Q96I23 (Q96I23 whole entry, looked up): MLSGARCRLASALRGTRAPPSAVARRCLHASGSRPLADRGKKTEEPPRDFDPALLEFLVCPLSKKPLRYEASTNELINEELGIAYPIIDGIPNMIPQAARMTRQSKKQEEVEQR

Compound in the first test: CCCS(=O)(=O)Nc1ccc(F)c(C(=O)c2c[nH]c3ncc(-c4ccc(Cl)cc4)cc23)c1F [vemurafenib]
In words: log2 fold change, soluble protein after heating vs DMSO (PISA); higher = thermal stabilisation; K562 lysate, 10 uM; active = over 0.2 and 3.5 SD of the protein, either way, in both replicates (recomputed). Put shortly:
(§1)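 Following dounce homogenisation of K562 pellets in PBS pH 7.4 with 1 mM MgCl2, crude extract at 1 mg/mL protein was incubated for 30 min with 10 μM compound. Aliquots were then heated for 3 min over 48°C-58°C and pooled, NP-40 was added to 0.5% at 4°C, and soluble protein was recovered as the supernatant at 21,000xg for 90 min. Channel-sum-equalised TMTpro 16plex LC-MS/MS quantified this protein. Each value, from duplicates, is a log-two fold change in thermal stability relative to solvent controls.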
Turning to PDCD10 (UniProt Q9BUL8), the log2 fold change was -0.021 (inactive).

For PGPEP1 (UniProt Q9NXJ5), the log2 fold change was 0.021 (inactive).

As for PRIM1 (UniProt P49642), the log2 fold change was -0.036 (inactive).

For PPP1R8 (UniProt Q12972), the log2 fold change is 0.049 (inactive).

For PELO (UniProt Q9BRX2), the log2 fold change is 0 (inactive).

In the case of PDCD6IP isoform 2 (UniProt Q8WUM4), the log2 fold change is -0.018 (inactive).

Take PTGES2 (UniProt Q9H7Z7): the log2 fold change is 0.547 (active).

On to PYURF (UniProt Q96I23), for which the log2 fold change is -0.048 (inactive).

As for PMPCA (UniProt Q10713), the log2 fold change was 0.047 (inactive).

Consider POLA1 (UniProt P09884), for which the log2 fold change was 0.002 (inactive).

On to PHKG2 (UniProt P15735), for which the log2 fold change is -0.074 (inactive).

Turning to PRKACB isoform 2 (UniProt P22694), the log2 fold change is -0.077 (inactive).

POLB (UniProt P06746): the log2 fold change was -0.013 (inactive).

PTPN1 (UniProt P18031): the log2 fold change is 0.04 (inactive).

For the target PRPH isoform 2 (UniProt P41219), the log2 fold change is 0.03 (inactive).

In the case of PKN1 isoform 2 (UniProt Q16512), the log2 fold change was 0.013 (inactive).

For PPP4R2 (UniProt Q9NY27), the log2 fold change was -0.033 (inactive).

For PEF1 (UniProt Q9UBV8), the log2 fold change is -0.025 (inactive).

Regarding PXMP4 (UniProt Q9Y6I8), the log2 fold change was 0.343 (inactive).

POLR3E (UniProt Q9NVU0): the log2 fold change was 0.011 (inactive).

As for PRKRA (UniProt O75569), the log2 fold change was -0.012 (inactive).

For the target PTK2 (UniProt Q05397), the log2 fold change was 0.017 (inactive).

On to PLIN2 (UniProt Q99541), for which the log2 fold change is 0.014 (inactive).

For PHACTR4 isoform 2 (UniProt Q8IZ21), the log2 fold change is 0.011 (inactive).

As for PTGR2 (UniProt Q8N8N7), the log2 fold change is -0.029 (inactive).

In the case of PRMT5 (UniProt O14744), the log2 fold change is 0.006 (inactive).

For the target PCYT1B (UniProt Q9Y5K3), the log2 fold change is 0.013 (inactive).

With POC5 (UniProt Q8NA72), the log2 fold change was -0.062 (inactive).

PFKP (UniProt Q01813): the log2 fold change was -0.047 (inactive).

Turning to PDF (UniProt Q9HBH1), the log2 fold change is -0.012 (inactive).

As to PYCR2 (UniProt Q96C36), the log2 fold change was 0.004 (inactive).

Consider PDE2A (UniProt O00408), for which the log2 fold change was 0.374 (active).

With PRKACA (UniProt P17612), the log2 fold change is -0.036 (inactive).

PTPN2 (UniProt P17706): the log2 fold change is 0.027 (inactive).

As to PPFIA2 (UniProt O75334), the log2 fold change was 0.062 (inactive).

Take PTP4A1 (UniProt Q93096): the log2 fold change is -0.006 (inactive).

On to PDXDC1 (UniProt Q6P996), for which the log2 fold change was -0.005 (inactive).

As for PRKCSH isoform 2 (UniProt P14314), the log2 fold change is 0.007 (inactive).

As to POLD3 (UniProt Q15054), the log2 fold change was 0.003 (inactive).

Compound in another test: CCCS(=O)(=O)Nc1ccc(F)c(C(=O)c2c[nH]c3ncc(Cl)cc23)c1F
The description is as above. Put shortly: as §1
As to PDCD10 (UniProt Q9BUL8), the log2 fold change was -0.002 (inactive).

Consider PGPEP1 (UniProt Q9NXJ5), for which the log2 fold change is 0.022 (inactive).

Regarding PRIM1 (UniProt P49642), the log2 fold change was 0.022 (inactive).

As to PPP1R8 (UniProt Q12972), the log2 fold change was -0.011 (inactive).

With PELO (UniProt Q9BRX2), the log2 fold change is 0.021 (inactive).

In the case of PDCD6IP isoform 2 (UniProt Q8WUM4), the log2 fold change is -0.005 (inactive).

Consider PTGES2 (UniProt Q9H7Z7), for which the log2 fold change is 0.06 (inactive).

Consider PYURF (UniProt Q96I23), for which the log2 fold change was -0.003 (inactive).

Regarding PMPCA (UniProt Q10713), the log2 fold change is 0.037 (inactive).

POLA1 (UniProt P09884): the log2 fold change is 0 (inactive).

For the target PHKG2 (UniProt P15735), the log2 fold change was -0.055 (inactive).

Regarding PRKACB isoform 2 (UniProt P22694), the log2 fold change is -0.016 (inactive).

For POLB (UniProt P06746), the log2 fold change was 0.003 (inactive).

Regarding PTPN1 (UniProt P18031), the log2 fold change is -0.005 (inactive).

Take PRPH isoform 2 (UniProt P41219): the log2 fold change was -0.05 (inactive).

As to PKN1 isoform 2 (UniProt Q16512), the log2 fold change is 0.049 (inactive).

As for PPP4R2 (UniProt Q9NY27), the log2 fold change was 0.026 (inactive).

On to PEF1 (UniProt Q9UBV8), for which the log2 fold change was 0.015 (inactive).

Consider PXMP4 (UniProt Q9Y6I8), for which the log2 fold change is 0.114 (inactive).

Consider POLR3E (UniProt Q9NVU0), for which the log2 fold change is 0.02 (inactive).

In the case of PRKRA (UniProt O75569), the log2 fold change is 0.031 (inactive).

With PTK2 (UniProt Q05397), the log2 fold change is -0.091 (inactive).

As to PLIN2 (UniProt Q99541), the log2 fold change was -0.01 (inactive).

On to PHACTR4 isoform 2 (UniProt Q8IZ21), for which the log2 fold change is 0.011 (inactive).

Consider PTGR2 (UniProt Q8N8N7), for which the log2 fold change is 0.04 (inactive).

In the case of PRMT5 (UniProt O14744), the log2 fold change was -0.008 (inactive).

On to PCYT1B (UniProt Q9Y5K3), for which the log2 fold change is 0.011 (inactive).

As for POC5 (UniProt Q8NA72), the log2 fold change was -0.049 (inactive).

Turning to PFKP (UniProt Q01813), the log2 fold change is -0.056 (inactive).

Consider PDF (UniProt Q9HBH1), for which the log2 fold change is 0.03 (inactive).

For the target PYCR2 (UniProt Q96C36), the log2 fold change is -0.005 (inactive).

PDE2A (UniProt O00408): the log2 fold change was -0.015 (inactive).

Consider PRKACA (UniProt P17612), for which the log2 fold change was -0.016 (inactive).

With PTPN2 (UniProt P17706), the log2 fold change was -0.017 (inactive).

Consider PPFIA2 (UniProt O75334), for which the log2 fold change was -0.018 (inactive).

In the case of PTP4A1 (UniProt Q93096), the log2 fold change is -0.029 (inactive).

Consider PDXDC1 (UniProt Q6P996), for which the log2 fold change was -0.02 (inactive).

Take PRKCSH isoform 2 (UniProt P14314): the log2 fold change is -0.053 (inactive).

With POLD3 (UniProt Q15054), the log2 fold change is -0.005 (inactive).
